Mtb hypoxia rep = reduces hypoxia-regulated biosensor signal in M. tuberculosis. M. tuberculosis hypoxia-regulated fluorescent reporter, fluorescence. AID 1159583. hit rate 0.1% among 300,000. fluorescence inhibition, % (test concentration not listed); in the data active means fluorescence inhibition mostly above about 23%, no sharp cut-off; inactive means mostly below about 17%
FadD28 FP inh = M. tuberculosis FadD28 bisubstrate binding inhibition | inhibition, % at 12.5 µM | FadD28 bisubstrate probe binding, fluorescence polarization | hit rate 0.22% among 360,000; in the data active means inhibition above about 8.5%, passing the limit was not always enough
Mtb FBA inh = inhibits M. tuberculosis FBA enzyme; P9WQA3; purified M. tuberculosis FBA, fluorescence read-out; inhibition, % at 1 µM; hit rate 2.3% among 360,000; AID 588726;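 further: 0% = vehicle and 100% = reference inhibitor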
Target sequence (P9WQA3 whole entry, looked up): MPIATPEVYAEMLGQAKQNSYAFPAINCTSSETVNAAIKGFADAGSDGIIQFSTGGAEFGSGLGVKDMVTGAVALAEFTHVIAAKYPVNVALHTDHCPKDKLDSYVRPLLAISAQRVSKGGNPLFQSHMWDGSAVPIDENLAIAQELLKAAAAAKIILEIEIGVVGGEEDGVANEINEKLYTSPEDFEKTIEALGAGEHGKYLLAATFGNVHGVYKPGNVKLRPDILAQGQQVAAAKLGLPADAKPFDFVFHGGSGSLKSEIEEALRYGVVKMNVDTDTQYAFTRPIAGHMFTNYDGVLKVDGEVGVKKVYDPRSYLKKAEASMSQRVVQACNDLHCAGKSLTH
Rv3671c protease = Rv3671c (M. tuberculosis) protease inhibition | P9WHR9 | inhibition, % at 5.96 µM | hit rate 0.048% among 320,000 | AID 2606; in the data active means inhibition above about 38%;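 further: extracellular domain of Rv3671c used as enzyme; 0% = enzyme with DMSO and 100% = no enzyme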
GDH-TPI counter-1 = counter-screen for M. tuberculosis FBA inhibitors: GDH-TPI coupled enzymes | hit rate 1.2% among 360,000 | inhibition, % at 4.8 µM | GDH-TPI coupled enzyme counterscreen, NADH absorbance; in the data active means inhibition above about 30%;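 further: 0% = DMSO wells and 100% = wells lacking the enzyme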
Mtb UGM inh = inhibitors of M. tuberculosis UDP-galactopyranose mutase; purified UGM, fluorescence polarization probe displacement; inhibition, % at 10 µM; hit rate 0.06% among 320,000; AID 504406; in the data active means inhibition above about 10%, passing the limit was not always enough
Mtb FBA confirm = confirmation of M. tuberculosis fructose-bisphosphate aldolase inhibitors; shares compounds with Mtb FBA inh; purified M. tuberculosis FBA, fluorescence read-out; inhibition, % at 1 µM; hit rate 78% among 5,600; AID 651616;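 further: 0% = vehicle wells and 100% = reference inhibitor wells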
GDH-TPI counter-2 = inhibits GDH-TPI coupling enzymes, flagging Mtb FBA hits; shares compounds with Mtb FBA inh; inhibition, % at 1 µM; GDH-TPI coupled enzyme counterscreen, fluorescence; AID 652141; hit rate 81% among 5,600; in the data active means inhibition above about 10%
The depositor's hits bear a star; nt = no result given; + = active, no number. Most compounds without a hit are left out; they make up all but 3.5% or so of the library. Unless noted, no stated cut-off is given here; in the data, active means inhibition above about 27%; inactive means the rest.

SMILES	Mtb hypoxia rep	FadD28 FP inh	Mtb FBA inh	Rv3671c protease	GDH-TPI counter-1	Mtb UGM inh	Mtb FBA confirm	GDH-TPI counter-2
O=C(N/N=C/c1cccs1)c1ccccn1	nt	0	-1	2	23	1	nt	nt
COc1ccccc1C1C2=C(CCCC2=O)N(CC(=O)O)C2=C1C(=O)CCC2	nt	-1	40*	3	5	4	-2	-2
O=C(NCCN1C(=O)S/C(=C\c2ccccc2Cl)C1=O)C1=COCCO1	2	-1	2	-3	20	-4	nt	nt
Cc1cccc(C2Nc3ccccc3C(=O)N2CCc2ccccc2)n1 (centres undefined)	7	0	73*	-6	18	0	+	+
Oc1nc(Nc2cccc(Cl)c2)sc1/C=C1\C=Nc2ccccc21	4	-2	-3	-17	25	-4	nt	nt
COc1cccc(/C=C/C(=O)OC(C)C(=O)Nc2c(C)n(C)n(-c3ccccc3)c2=O)c1 (centres undefined)	-5	-1	29*	-4	4	3	122*	101*
Cc1ccc(C)c(OCC(=O)Nc2nc3ccc([N+](=O)[O-])cc3s2)c1C	0	1	53*	-1	20	0	1	-1
CC1(C)Oc2ccc3ccc(=O)oc3c2CC1O (centres undefined)	7	-1	78*	-3	27	1	80*	69*
COc1ccc(C(=O)N/C(=C\c2cn(C)c3ccccc23)C(=O)NCCCN2CCOCC2)cc1OC	15	-4	6	-4	20	-1	nt	nt
Cc1cccc(-c2nc(C#N)c(NCc3ccco3)o2)c1	nt	-3	48*	-10	5	1	165*	135*
Cn1c(-c2ccc(N)cc2)nc2ccccc21	8	-2	88*	9	-4	0	+	+
COc1ccc(C=NNC(=O)c2ccc(NC(C)=O)cc2)cc1COc1ccc(F)cc1F	-6	nt	nt	nt	nt	nt	nt	nt
CCc1cc(C(=O)COc2ccc(F)cc2)c(O)cc1O	5	0	0	-22	14	-2	nt	nt
C=CCC(CC(=O)N(CCO)Cc1ccccc1)C(=O)NC(COC(=O)C(CC=C)CC(=O)OC(C)(C)C)C(C)(C)C (centres undefined)	-2	nt	nt	nt	nt	nt	nt	nt
CCc1cc(=O)oc2cc(C)cc(OCC(=O)NC(Cc3c[nH]c4ccc(O)cc34)C(=O)O)c12 (centres undefined)	nt	1	12	-5	8	1	nt	nt
CC(=NNC(=O)c1cc(-c2ccncc2)nc2ccccc12)c1ccc(OC(F)F)cc1	13	nt	nt	nt	nt	nt	nt	nt
CCOc1ncccc1C(=O)OCC(=O)c1ccc[nH]1	2	-4	0	-1	-6	0	nt	nt
CC(C)c1nc2oc3c(NCC4CCCO4)ncnc3c2c2c1CCC2 (centres undefined)	13	-3	57*	0	9	0	181*	151*
CNc1ccccc1C(=O)OCC(=O)Nc1ccc2c(c1)OCO2	1	-3	53*	3	2	0	101*	69*
CC(=O)Nc1cc2c(ccc3ccccc32)oc1=O	-2	1	105*	-6	11	-1	69*	63*
Cc1occc1C(=O)NN=C/C=C\c1ccccc1[N+](=O)[O-]	5	nt	nt	nt	nt	nt	nt	nt
COc1ccc(NC2=CC(=O)CC(C)(C)C2)cc1	17	-4	-6	-6	3	-1	nt	nt
O=C(NN1CCOCC1)c1cc(-c2cccs2)nc2ccccc12	1	-2	51*	-1	20	0	36*	21*
CN1C(=S)SC(N(O)C(=O)Nc2ccccc2)C1(C)C (centres undefined)	12	0	0	1	-5	-1	nt	nt
CC(C)Sc1nc(NCc2ccco2)c2c3c(sc2n1)COC(C)(C)C3	-8	-3	85*	-2	9	0	+	+

Compound activity as filed in PubChem BioAssay.
